Data reported in PubChem BioAssay (Tox21).
Records with an inconclusive call do not appear. A number with no mark means an inactive call. Calls come from the whole dose curve; as a rule, active = well fitted inhibition curve with a large enough effect in the signal ratio in the repeat runs (not every such curve was filed as active); inconclusive = weak or mixed curves, or effect the other way; inactive = no such curve, though single readings can be large or run the other way; the % refers to the signal ratio.

Molecular target: Estrogen receptor beta (Homo sapiens) (UniProt Q92731)
Sequence (Q92731 whole entry, looked up): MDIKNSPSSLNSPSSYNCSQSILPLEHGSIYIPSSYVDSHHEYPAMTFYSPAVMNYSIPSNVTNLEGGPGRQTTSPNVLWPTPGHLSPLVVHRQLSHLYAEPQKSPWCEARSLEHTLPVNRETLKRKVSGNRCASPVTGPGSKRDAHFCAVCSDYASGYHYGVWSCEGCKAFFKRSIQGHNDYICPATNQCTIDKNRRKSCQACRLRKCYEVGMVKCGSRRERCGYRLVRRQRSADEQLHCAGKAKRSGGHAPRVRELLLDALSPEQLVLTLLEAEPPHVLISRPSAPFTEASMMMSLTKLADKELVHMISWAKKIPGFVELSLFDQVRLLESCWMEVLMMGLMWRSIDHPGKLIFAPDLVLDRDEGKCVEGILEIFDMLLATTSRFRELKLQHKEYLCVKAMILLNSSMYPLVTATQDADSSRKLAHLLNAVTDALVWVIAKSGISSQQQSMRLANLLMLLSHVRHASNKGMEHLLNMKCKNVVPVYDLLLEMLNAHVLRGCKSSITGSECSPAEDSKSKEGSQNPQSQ
Test: qHTS assay to identify small molecule antagonists of the estrogen receptor beta (ER-beta) signaling pathway (AID 1259378)
Conditions: ER-beta-UAS-bla HEK293T, beta-lactamase FRET ratio, 16 h; series mostly up to 92.4 µM; activity, negative = inhibition: at the top concentration
Text: National Center for Advancing Translational Sciences [NCATS]
NIH Chemical Genomics Center [NCGC]
U.S. Environmental Protection Agency [EPA]
National Institutes of Environmental Health Sciences [NIEHS]
National Toxicology Program [NTP]
U.S. Food and Drug Administration [FDA]
Estrogen receptor (ER), a nuclear hormone receptor, plays an important role in development, metabolic homeostasis and reproduction. Two subtypes of ER, ER-alpha and ER-beta, have similar expression patterns with some uniqueness in both types. Endocrine disrupting chemicals (EDCs) and their interactions with steroid hormone receptors like ER causes disruption of normal endocrine function. To identify the compounds that inhibit ER signaling, an ER-beta-UAS-bla GripTite cell line (Life Technologies, Madison, WI, USA) containing a beta-lactamase reporter gene under the control of an UAS response element was used to screen Tox21 10K compound library.
Tox21 Assay Protocol Summary:
ER-beta-UAS-bla HEK293T cells were dispensed at 2,000 cells/4 uL of assay medium containing 2% charcoal stripped FBS per well into black wall/clear-bottom 1536-well plates using a Multidrop Combi (ThermoFisher Scientific, Waltham, MA) dispenser. After the assay plates were incubated at a 37C and 5% CO2 for 6 hr, 23 nL of compounds dissolved in DMSO, positive controls or DMSO only was transferred to the assay plate by a Pintool station (Kalypsys, San Diego, CA), followed by addition of 1 uL (1nM as final concentration) of 17-beta-estradiol (E2) in assay medium using a BioRAPTR FRD (Flying Reagent Dispenser, Aurora Discovery, San Diego, CA). The plates were incubated at 37C and 5% CO2 for 16 hr. Then 1 uL of LiveBLAzerTM B/G FRET substrate was added using a Flying Reagent Dispenser, the plates were incubated at room temperature for 2 hours, and fluorescence intensity was measured by an Envision plate reader (PerkinElmer, Shelton, CT).
% is set by controls: 0 for no effect and ±100 for the full control effect.

Compound	activity, negative = inhibition
BrCCCCCBr	-1.83%
Cc1nc2n(c(=O)c1CCN1CCC(c3noc4cc(F)ccc34)CC1)CCC[C@H]2O	0.444% [at 19 µM]
Cc1c(I)c(=O)n(-c2ccccc2)n1C	4.68% [at 42.5 µM]
Cc1ccc(C=O)cc1C	13.5%
O=C(NCCc1c[nH]c2ccccc12)c1cccnc1	-2.1% [at 42.5 µM]
CC(=O)CCCCn1c(=O)c2c(ncn2C)n(C)c1=O	-1.1% [at 42.5 µM]
O=S(=O)(O)CCN1CCN(CCO)CC1	-6.12%
CCCCCCOc1ccccc1C(N)=O	-25.8% [at 42.5 µM]
Nc1nnc(-c2cccc(Cl)c2Cl)c(N)n1	-0.579% [at 42.5 µM]
COc1ccc(C2CNC(=O)C2)cc1OC1CCCC1 (stereo not given)	11.2% [at 42.5 µM]
Cc1cccc(C)c1NC(=O)c1ccccc1C(=O)O	-4.71% [at 42.5 µM]
CNC(=O)[C@H]1O[C@@H](n2cnc3c(NCc4cc(Cl)ccc4OCc4cc(C)no4)ncnc32)[C@H](O)[C@@H]1N	9.1%
O=C(O)c1ccc(Cl)cc1Cl	8.09%
CC(C)NCC(O)COc1cccc2[nH]ccc12 (stereo not given)	18.5% [at 42.5 µM]
Cc1ccccc1OCC(O)CO (stereo not given)	23.7% [at 42.5 µM]
COCCOCCOCCOCCO	5.96%
CCCOC(OCCC)OCCC	1.36%
CCN(CC)CC(=O)Nc1c(C)cccc1C	9.29% [at 42.5 µM]
O=C(/N=N/C(=O)OCc1ccccc1)OCc1ccccc1	-15.4%
CC(C)(C)NC(N)=O	5.59%

Compound	activity, negative = inhibition
CCCC/C=C\CCCCCCCCCC=O	9.24%
NS(=O)(=O)c1cc2c(cc1Cl)CN(C1CCCCC1)C2=O	-0.565% [at 42.5 µM]
CCC(C)NC(N)=O (stereo not given)	12.8%
Oc1cn2c(n1)Nc1ccc(Cl)c(Cl)c1C2	0.533% [at 19 µM]
C=C(C)C(=O)OCC(C)(C)COC(=O)C(=C)C	0.248%
CCO[Si](CCCS)(OCC)OCC	-2.23%
C[C@@H](Oc1ccc(CNC(=O)c2cccnc2Oc2ccc3c(c2)OCO3)c(F)c1)C(=O)O	0.517%
O=S(=O)(O)c1cc(O)c2ccc(Nc3ccccc3)cc2c1	-26%
CC(C)C[C@H](NC(=O)CNC(=O)[C@H](Cc1ccc(O)cc1)NC(=O)[C@H](CO)NC(=O)[C@H](Cc1c[nH]c2ccccc12)NC(=O)[C@H](Cc1cnc[nH]1)NC(=O)[C@@H]1CCC(=O)N1)C(=O)N[C@@H](CCCN=C(N)N)C(=O)N1CCC[C@H]1C(=O)NCC(N)=O (stereo in doubt)	-1.54% [at 42.5 µM]
Cc1ccccc1C(=O)Nc1ccc(C(=O)N2CCCC(N(C)C)c3ccccc32)cc1 (stereo not given)	-7.73% [at 42.5 µM]
COCCc1ccc(OCC2CO2)cc1 (stereo not given)	21.1% [at 42.5 µM]
CC/C=C\CC1=C(C)CCC1=O	4.22%
COc1cc(C(=S)N2CCOCC2)cc(OC)c1OC	3.26% [at 42.5 µM]
CC(C)NCC(O)COc1ccc(COCCOC(C)C)cc1 (stereo not given)	9.08% [at 42.5 µM]
C=COCCOCCOCCOC=C	-3.53%
C#CC(C)N(C)C(=O)Nc1ccc(Cl)cc1 (stereo not given)	-24.4%
NNc1nnc(NN)c2ccccc12	1.92% [at 42.5 µM]
CC(CO)c1ccccc1 (stereo not given)	1.65%
COCCOCCOCCOCCOCCO	8.12%
CCCCCCCC/C=C\CCCCCCCC(=O)OCCCC	0.587% [at 19 µM]
